Measurements: PubChem BioAssay (EPA / NIEHS)
Records with an inconclusive call do not appear. Activity calls are given as the source filed them. The calls were made as follows: active = hit-call score of the fitted dose curve at least 0.9, where 1 is the maximum; inconclusive = response in the unintended direction; inactive = score below 0.9. Peptide text beside a SMILES is read from it.

Key:
[1] = molecular target: Estrogen receptor (Homo sapiens) (UniProt P03372); assay: NVS_NR_hER: NovaScreen (NVS) Nuclear Receptor Binding Assay for human Estrogen Receptor (ER) (AID 2283348)
Estrogen receptor (Homo sapiens), sequence (P03372 whole entry, looked up, the tested form may be a part): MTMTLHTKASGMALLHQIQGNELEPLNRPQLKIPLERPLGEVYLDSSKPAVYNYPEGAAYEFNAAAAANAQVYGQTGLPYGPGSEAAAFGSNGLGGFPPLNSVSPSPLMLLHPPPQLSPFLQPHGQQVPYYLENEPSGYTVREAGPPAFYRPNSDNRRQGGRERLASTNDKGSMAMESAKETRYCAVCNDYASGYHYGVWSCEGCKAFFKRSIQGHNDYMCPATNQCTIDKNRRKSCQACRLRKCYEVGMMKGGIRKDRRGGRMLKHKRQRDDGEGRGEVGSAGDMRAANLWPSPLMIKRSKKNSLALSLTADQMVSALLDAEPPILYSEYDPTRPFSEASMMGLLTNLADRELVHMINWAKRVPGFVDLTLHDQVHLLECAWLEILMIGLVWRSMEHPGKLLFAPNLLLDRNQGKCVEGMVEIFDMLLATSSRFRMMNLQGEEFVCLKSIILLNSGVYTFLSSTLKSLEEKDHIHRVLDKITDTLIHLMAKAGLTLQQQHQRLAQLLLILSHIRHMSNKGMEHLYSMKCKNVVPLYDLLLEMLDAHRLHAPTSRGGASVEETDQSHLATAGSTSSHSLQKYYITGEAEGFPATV
Method in brief: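 Cell-free MCF7-derived ER preparation, specific radioligand displaced by test compound, read by scintillation counting 18 h post-dosing. Duplicate single-point 25 uM screen, then concentration-response confirmation; DMSO baseline.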

[2] = molecular target: Estrogen receptor (Homo sapiens) (UniProt P03372); assay: OT_ER_ERaERa_1440: Odyssey Thera (OT) 24-hour HEK293T Protein-Complementation Assay for Estrogen Receptor-alpha/-alpha Homodimer (AID 2283349);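 also: hits raise fluorescence above DMSO for agonists and antagonists alike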
Method in brief: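 HEK293T, stable ERα LBD (aa 310-547) homodimer PCA; 24 h compound exposure; mean fluorescence intensity (nuclear for agonists, nuclear plus cytoplasmic for antagonists) vs vehicle; positive fitting direction, DMSO baseline.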

[3] = molecular target: Estrogen receptor (Homo sapiens) (UniProt P03372); assay: OT_ER_ERaERa_0480: Odyssey Thera (OT) 8-hour HEK293T Protein-Complementation Assay for Estrogen Receptor-alpha/-alpha Homodimer (AID 2283351);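 also: rise in fluorescence from reassembled reporter fragments on ERα LBD homodimer in nucleus or whole cell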
Method in brief: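 HEK293T cells stably expressing a PCA pair of ER alpha LBD (residues 310-547) were dosed for 8 hours. The gain in fluorescence intensity, nuclear for agonists and whole-cell for antagonists, was measured by laser scanning cytometry against DMSO vehicle.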

[4] = molecular target: T1, Estrogen receptor (Homo sapiens) + Estrogen receptor beta (Homo sapiens) (UniProt P03372+Q92731); assay: OT_ER_ERaERb_0480: Odyssey Thera (OT) 8-hour HEK293T Protein-Complementation Assay for Estrogen Receptor-alpha/-beta Heterodimer (AID 2283352)
T1 sequence (P03372 whole entry, looked up, the tested form may be a part): as above
T1 sequence (Q92731 whole entry, looked up, the tested form may be a part): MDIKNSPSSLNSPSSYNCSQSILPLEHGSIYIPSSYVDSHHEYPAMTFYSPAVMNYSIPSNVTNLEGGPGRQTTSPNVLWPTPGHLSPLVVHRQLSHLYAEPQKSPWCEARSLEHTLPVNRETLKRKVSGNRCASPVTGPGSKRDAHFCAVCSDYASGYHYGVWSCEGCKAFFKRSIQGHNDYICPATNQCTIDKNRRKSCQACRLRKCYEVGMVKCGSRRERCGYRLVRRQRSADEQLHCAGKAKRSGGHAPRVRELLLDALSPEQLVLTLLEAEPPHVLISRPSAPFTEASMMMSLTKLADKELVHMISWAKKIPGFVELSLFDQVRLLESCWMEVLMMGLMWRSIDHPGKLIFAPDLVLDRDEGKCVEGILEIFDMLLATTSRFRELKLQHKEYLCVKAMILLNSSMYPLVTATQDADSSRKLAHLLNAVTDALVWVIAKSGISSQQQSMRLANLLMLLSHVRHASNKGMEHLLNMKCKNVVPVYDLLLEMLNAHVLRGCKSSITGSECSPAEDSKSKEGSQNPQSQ
Method in brief: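 Fluorescence increase from reconstituted reporter fragments, quantified by laser scanning cytometer, reflects ER-alpha/ER-beta heterodimer formation in human HEK293T cells. Exposure 8 h; positive-direction fitting against DMSO vehicle.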

[5] = molecular target: T1, Estrogen receptor (Homo sapiens) + Estrogen receptor beta (Homo sapiens); assay: OT_ER_ERaERb_1440: Odyssey Thera (OT) 24-hour HEK293T Protein-Complementation Assay for Estrogen Receptor-alpha/-beta Homodimer (AID 2283356);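 also: heteromer of ER alpha and ER beta binding domains; hits raise reporter fluorescence and both agonists and antagonists give an increase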
Method in brief: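 Fragment complementation between ER alpha (310-547) and ER beta (263-489) ligand-binding domains in HEK293T cells; signal read 24 h post-dosing by laser scanning cytometer. Gain of fluorescence relative to DMSO fitted.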

[6] = molecular target: Estrogen receptor beta (Homo sapiens) (UniProt Q92731); assay: OT_ER_ERbERb_0480: Odyssey Thera (OT) 8-hour HEK293T Protein-Complementation Assay for Estrogen Receptor-beta/-beta Homodimer (AID 2283357);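 also: active means signal gain over DMSO baseline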
Estrogen receptor beta (Homo sapiens), sequence (Q92731 whole entry, looked up, the tested form may be a part): as above
Method in brief: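 ER-beta LBD homodimer PCA stably expressed in HEK293T; 8 h compound exposure, then formaldehyde fixation and Draq5 staining. Gain in nuclear/cytoplasmic fluorescence intensity versus DMSO vehicle, read on laser scanning cytometer.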

[7] = molecular target: chimpanzee Androgen Receptor (AR), AR (gene 747460) (UniProt O97775); assay: NVS_NR_cAR: NovaScreen (NVS) Nuclear Receptor Binding Assay for chimpanzee Androgen Receptor (AR) (AID 2283346);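 also: radioligand displacement from AR measured by scintillation counting in a cell-free assay; a loss of bound radioligand signal versus DMSO counts as binding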
chimpanzee Androgen Receptor (AR), AR (gene 747460), sequence (O97775 whole entry, looked up): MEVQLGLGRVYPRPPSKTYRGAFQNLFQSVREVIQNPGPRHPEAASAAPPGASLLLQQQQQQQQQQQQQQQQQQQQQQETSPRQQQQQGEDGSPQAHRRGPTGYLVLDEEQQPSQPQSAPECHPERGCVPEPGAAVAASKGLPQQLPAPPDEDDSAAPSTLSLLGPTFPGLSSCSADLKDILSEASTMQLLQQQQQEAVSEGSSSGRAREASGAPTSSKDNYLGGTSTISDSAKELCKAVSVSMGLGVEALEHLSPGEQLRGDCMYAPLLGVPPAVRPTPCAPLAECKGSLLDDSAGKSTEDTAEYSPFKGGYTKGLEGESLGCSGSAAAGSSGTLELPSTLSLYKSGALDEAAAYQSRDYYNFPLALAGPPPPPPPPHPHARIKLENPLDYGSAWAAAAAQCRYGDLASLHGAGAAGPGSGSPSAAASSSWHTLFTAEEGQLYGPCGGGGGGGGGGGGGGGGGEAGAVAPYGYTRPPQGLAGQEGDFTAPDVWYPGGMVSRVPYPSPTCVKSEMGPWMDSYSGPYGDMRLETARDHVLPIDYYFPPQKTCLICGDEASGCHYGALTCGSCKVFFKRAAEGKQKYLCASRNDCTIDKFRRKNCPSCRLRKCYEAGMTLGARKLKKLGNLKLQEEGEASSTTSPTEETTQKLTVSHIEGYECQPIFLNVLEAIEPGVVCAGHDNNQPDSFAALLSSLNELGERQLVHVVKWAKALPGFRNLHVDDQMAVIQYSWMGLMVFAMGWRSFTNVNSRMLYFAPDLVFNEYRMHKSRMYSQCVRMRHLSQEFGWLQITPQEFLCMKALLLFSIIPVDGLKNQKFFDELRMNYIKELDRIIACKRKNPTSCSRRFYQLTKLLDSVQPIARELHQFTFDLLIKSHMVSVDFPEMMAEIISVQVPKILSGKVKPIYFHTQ
Method in brief: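 Cell-free competition binding with insect-cell (Sf9/Sf21) extracted chimpanzee AR; scintillation signal from lysate at 72 h. Screened in duplicate at 25 uM, then concentration-response for actives; fitting relative to DMSO.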

[8] = molecular target: Androgen Receptor/SRC-1 Co-activator, AR (gene 367) (UniProt P10275); assay: OT_AR_ARSRC1_0960: Odyssey Thera (OT) 16-hour HEK293T Protein-Complementation Assay for Androgen Receptor/SRC-1 Co-activator (AID 2283353);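 also: actives raise the signal above DMSO so potency reflects increased AR and SRC-1 complex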
Androgen Receptor/SRC-1 Co-activator, AR (gene 367), sequence (P10275 whole entry, looked up): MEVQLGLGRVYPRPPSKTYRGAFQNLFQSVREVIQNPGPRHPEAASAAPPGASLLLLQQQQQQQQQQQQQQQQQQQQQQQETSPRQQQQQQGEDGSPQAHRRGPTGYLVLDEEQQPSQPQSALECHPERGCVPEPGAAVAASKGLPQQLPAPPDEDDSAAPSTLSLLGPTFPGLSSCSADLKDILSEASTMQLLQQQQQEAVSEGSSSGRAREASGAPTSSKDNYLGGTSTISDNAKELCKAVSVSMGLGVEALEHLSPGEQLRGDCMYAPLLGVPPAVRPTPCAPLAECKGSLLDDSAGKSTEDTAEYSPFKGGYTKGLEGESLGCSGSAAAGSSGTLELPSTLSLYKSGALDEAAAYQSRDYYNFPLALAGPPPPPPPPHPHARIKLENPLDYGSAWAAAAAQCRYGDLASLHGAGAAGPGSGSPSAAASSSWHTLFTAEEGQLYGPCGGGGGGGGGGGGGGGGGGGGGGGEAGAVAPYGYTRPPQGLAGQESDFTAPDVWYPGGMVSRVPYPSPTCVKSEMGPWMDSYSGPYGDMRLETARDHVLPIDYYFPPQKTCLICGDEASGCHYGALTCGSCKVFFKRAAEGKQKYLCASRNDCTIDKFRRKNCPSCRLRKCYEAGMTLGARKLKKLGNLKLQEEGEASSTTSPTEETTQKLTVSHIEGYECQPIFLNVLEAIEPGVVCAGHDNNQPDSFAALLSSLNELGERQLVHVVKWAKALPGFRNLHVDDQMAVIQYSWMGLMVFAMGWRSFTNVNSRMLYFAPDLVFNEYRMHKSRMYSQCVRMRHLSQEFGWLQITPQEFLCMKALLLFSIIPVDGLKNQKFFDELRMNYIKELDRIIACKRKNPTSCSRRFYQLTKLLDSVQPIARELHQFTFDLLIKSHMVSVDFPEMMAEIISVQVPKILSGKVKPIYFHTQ
Method in brief: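 Endpoint is gain-of-signal N/C fluorescence ratio in the 488 nm channel versus DMSO, from at least 400 cells per image, measured 16 h post-dosing. Cells: HEK293T stably carrying split-Venus AR/SRC-1 complementation constructs.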

[9] = molecular target: Androgen Receptor/SRC-1 Co-activator, AR (gene 367) (UniProt P10275); assay: OT_AR_ARSRC1_0480: Odyssey Thera (OT) 8-hour HEK293T Protein-Complementation Assay for Androgen Receptor/SRC-1 Co-activator (AID 2283354);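 also: hits raise the complementation signal above DMSO so AC50 marks enhancers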
Method in brief: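 Reconstituted split-Venus YFP signal from AR–SRC-1 interaction, read by imaging 8 h post-dose in stable HEK293T lines. The 488 nm nucleus-to-cytoplasm ratio (≥400 cells/image) was fitted upward against DMSO.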

[10] = molecular target: human Peroxisome Proliferator-activated Receptor alpha (PPARa), PPARA (gene 5465) (UniProt Q07869); assay: NVS_NR_hPPARa: NovaScreen (NVS) Nuclear Receptor Binding Assay for human Peroxisome Proliferator-activated Receptor alpha (PPARa) (AID 2283359);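 also: activity means loss of TR-FRET signal versus DMSO baseline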
human Peroxisome Proliferator-activated Receptor alpha (PPARa), PPARA (gene 5465), sequence (Q07869 whole entry, looked up): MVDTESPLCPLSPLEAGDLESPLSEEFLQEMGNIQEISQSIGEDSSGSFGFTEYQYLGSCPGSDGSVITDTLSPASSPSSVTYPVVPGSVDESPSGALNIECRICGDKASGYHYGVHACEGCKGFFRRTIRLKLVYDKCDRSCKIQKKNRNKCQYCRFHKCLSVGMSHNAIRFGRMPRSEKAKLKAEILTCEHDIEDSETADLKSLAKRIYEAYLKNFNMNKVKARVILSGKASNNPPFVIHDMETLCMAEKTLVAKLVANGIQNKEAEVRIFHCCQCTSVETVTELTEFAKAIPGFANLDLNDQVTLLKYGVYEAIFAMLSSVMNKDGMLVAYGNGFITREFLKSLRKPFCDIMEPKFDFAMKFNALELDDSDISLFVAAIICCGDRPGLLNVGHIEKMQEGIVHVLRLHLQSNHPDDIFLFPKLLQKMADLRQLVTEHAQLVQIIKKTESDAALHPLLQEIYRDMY
Method in brief: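 Loss of TR-FRET binding signal relative to DMSO was measured 1 h after chemical addition to extracted receptor protein. Chemicals were first tested in duplicate at 25 uM, and actives were followed up in concentration series.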

[11] = molecular target: rat Mineralocorticoid Receptor (MR), Nr3c2 (gene 25672) (UniProt P22199); assay: NVS_NR_rMR: NovaScreen (NVS) Nuclear Receptor Binding Assay for rat Mineralocorticoid Receptor (MR) (AID 2283355)
rat Mineralocorticoid Receptor (MR), Nr3c2 (gene 25672), sequence (P22199 whole entry, looked up): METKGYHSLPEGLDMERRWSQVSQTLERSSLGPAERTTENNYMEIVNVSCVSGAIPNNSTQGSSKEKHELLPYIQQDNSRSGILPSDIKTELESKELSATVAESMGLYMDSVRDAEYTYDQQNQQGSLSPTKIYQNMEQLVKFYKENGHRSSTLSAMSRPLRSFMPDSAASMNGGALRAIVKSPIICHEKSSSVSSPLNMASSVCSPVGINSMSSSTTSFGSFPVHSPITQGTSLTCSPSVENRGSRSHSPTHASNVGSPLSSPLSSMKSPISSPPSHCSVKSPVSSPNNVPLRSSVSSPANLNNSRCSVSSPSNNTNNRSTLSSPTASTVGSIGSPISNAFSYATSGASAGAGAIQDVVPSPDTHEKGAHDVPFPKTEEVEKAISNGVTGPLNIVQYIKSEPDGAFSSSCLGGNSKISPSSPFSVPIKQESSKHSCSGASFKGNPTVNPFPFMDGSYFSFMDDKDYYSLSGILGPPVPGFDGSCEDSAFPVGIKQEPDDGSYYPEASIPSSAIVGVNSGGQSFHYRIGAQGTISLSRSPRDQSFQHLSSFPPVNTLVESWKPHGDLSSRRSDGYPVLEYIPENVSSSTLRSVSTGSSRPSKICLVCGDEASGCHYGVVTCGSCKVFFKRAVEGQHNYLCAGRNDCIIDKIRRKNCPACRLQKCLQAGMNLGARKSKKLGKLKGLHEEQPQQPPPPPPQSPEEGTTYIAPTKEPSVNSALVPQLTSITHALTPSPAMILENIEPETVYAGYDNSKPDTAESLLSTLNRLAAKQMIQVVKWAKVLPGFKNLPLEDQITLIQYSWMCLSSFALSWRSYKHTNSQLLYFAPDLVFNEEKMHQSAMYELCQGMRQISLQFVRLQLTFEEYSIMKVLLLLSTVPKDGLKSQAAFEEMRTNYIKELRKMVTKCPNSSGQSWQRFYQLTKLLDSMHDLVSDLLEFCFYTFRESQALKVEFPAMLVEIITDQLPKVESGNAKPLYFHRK
Method in brief: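 Primary HTS ran in duplicate at a single 25 uM concentration, with concentration-series follow-up for actives. Receptor source: adrenalectomized rat brain supernatant, cell-free. Radioligand displacement read by scintillation at 24 h, relative to DMSO baseline.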

Measured: AC50

Cc1cc(C)n(CO)n1
inactive: [1] | [2] | [3]

CO[Si](C)(C)OC
inactive: [1] | [3] | [4] | [5] | [6]

CCCCOC(=O)CCC(C)=O
inactive: [1]

CCCCC(=O)O
inactive: [2] | [3] | [4] | [5]

CC(C)c1cc(C(C)C)cc(C(C)C)c1
inactive: [7] | [3] | [4] | [5] | [6]

CC(C)(C)N
inactive: [2] | [3]

O=C(O)CCC(=O)O
inactive: [2] | [3]

C/C=C/C=C/CCCCCCCO
inactive: [2] | [3]

Cc1c(C(=O)c2c[nH]n(C)c2=O)ccc(S(C)(=O)=O)c1C1=NOCC1
inactive: [2] | [3] | [4] | [8] | [5] | [6]

CC1=CC=C(C(C)C)CC1
active: [2] 31.5 µM
inactive: [3]

CC1=NN(c2ccc(S(=O)(=O)O)cc2)C(=O)C1N=Nc1ccccc1 (stereo not given)
inactive: [2] | [3]

O=C(O)CC(C(=O)O)S(=O)(=O)O (stereo not given)
inactive: [2] | [3]

CCc1occc(=O)c1O
inactive: [2] | [3]

CCC[Si](OC)(OC)OC
not listed: [1] | [7] | [10] | [11]
inactive: all other assays above

CCC1COC(=O)O1 (stereo not given)
inactive: [2] | [3]

N=C1C=CC(=C(c2ccc(N)cc2)c2ccc(N)cc2)C=C1
inactive: [1]

CCCCCCCCCC(C)=O
inactive: [2] | [4] | [8] | [9] | [5] | [6]
active: [3] 68.5 µM

COc1ccc(C(=O)c2ccccc2)c(O)c1
active: [3] 58.4 µM | [4] 31 µM | [5] 58.7 µM | [6] 50 µM
inactive: [8] | [9]

C=C[C@@]1(C)CC(=O)[C@]2(O)[C@@]3(C)[C@@H](O)CCC(C)(C)[C@@H]3[C@H](O)[C@H](OC(C)=O)[C@@]2(C)O1
inactive: [2] | [3] | [4] | [6]
active: [5] 36.1 µM

COC(=O)[C@H](Cc1ccccc1)NC(=O)[C@@H](N)CC(=O)O (H-Asp-Phe-OMe)
inactive: [3]

CCCCCCO
inactive: [2] | [3] | [10]

CCOC(=O)c1ccccc1C
inactive: [3] | [4] | [5] | [6]

CCCCCCCO
inactive: [2] | [3] | [4] | [5] | [6]

Cc1ccc(C)c(OCCCC(C)(C)C(=O)O)c1
inactive: [3] | [4] | [8] | [9] | [11] | [5]
